Many of the other results were omitted from the sample, so hits are more common in it than they were.
IL-1B inflam inh: blocks inflammasome-driven IL-1 beta release; 360,000 tested, 4.7% active; THP-1 LPS/ATP IL-1B secretion, AlphaLISA, 16 h; active compounds read low; activity change, % at 57.5 µM; in the data active = activity change below about -50%; inconclusive = mostly about -30% to -49%
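Secreted IL-1B measured by AlphaLISA bead assay after 16 h compound exposure of THP-1 cells; compounds (final up to 57.5 uM) added 1 h before LPS (250 ng/mL) and ATP (1.25 mM) stimulation; lower signal means less secretion.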
12-LOX inh: ALOX12 (human) lipoxygenase inhibition; P18054; purified 12hLO, xylenol orange hydroperoxide absorbance; Potency, µM (highest dose often 108 µM), for the others: top-dose activity change, negative = inhibition, most hits filed as inhibitors; 580,000 tested, 1.1% active; also: potency is read from the fitted curve at half-maximal effect
Target sequence (P18054 whole entry, looked up): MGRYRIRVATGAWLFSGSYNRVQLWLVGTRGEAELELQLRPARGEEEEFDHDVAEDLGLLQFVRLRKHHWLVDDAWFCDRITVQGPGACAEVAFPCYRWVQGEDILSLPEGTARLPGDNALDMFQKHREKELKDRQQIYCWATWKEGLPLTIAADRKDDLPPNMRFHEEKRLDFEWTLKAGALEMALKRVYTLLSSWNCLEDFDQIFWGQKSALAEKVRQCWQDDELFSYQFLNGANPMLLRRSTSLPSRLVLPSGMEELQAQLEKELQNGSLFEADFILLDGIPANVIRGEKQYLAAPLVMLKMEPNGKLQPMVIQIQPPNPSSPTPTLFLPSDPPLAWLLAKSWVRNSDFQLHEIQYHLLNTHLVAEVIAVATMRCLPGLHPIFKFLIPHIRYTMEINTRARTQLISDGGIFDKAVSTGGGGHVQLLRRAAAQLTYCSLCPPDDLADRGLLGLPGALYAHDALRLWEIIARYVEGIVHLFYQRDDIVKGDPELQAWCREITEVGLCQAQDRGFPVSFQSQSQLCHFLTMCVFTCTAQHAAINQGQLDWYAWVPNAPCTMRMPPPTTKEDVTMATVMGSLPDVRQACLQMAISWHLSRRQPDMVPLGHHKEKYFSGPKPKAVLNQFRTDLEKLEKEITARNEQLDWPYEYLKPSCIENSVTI
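Hydroperoxide product was detected by ferrous iron/xylenol orange as the 573 to 405 nm absorbance ratio. Arachidonic acid at 40 uM (final) was turned over for 30 min at room temperature by 150 nM human 12hLO, pH 7.0 Hepes buffer, after 15 min compound preincubation.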
HT1080-NT tox: kills 2HG-producing HT-1080-NT fibrosarcoma cells; HT-1080-NT fibrosarcoma viability, CellTiter-Glo ATP luminescence, 48 h; Potency, µM (doses to about 46.1 µM), inactives show at the top dose activity, negative = less viability, usual class: cytotoxic; 360,000 tested, 1.6% active; AID 686970;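 also: NT is the 2HG producing partner of a matched IDH1 knockdown line; potency is read from the fitted curve at half-maximal effect; 0% = DMSO-treated cells and -100% = media-only wells without cells; nearly all actives have a fitted effect of over 55% in size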
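Toxicity toward the 2HG-producing NT line was scored as %Activity, normalised to DMSO and no-cell wells, from CellTiter-Glo luminescence after 48 hours' treatment.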
TDP1 cell noCPT: qHTS for Inhibitors of human tyrosyl-DNA phosphodiesterase 1 (TDP1): qHTS in cells in absence of CPT; DT40 Tdp1-/- hTDP1 cells, no CPT, ATP luminescence, 48 h; Potency, µM (highest dose often 46.2 µM), inactives show top-dose activity change, negative = growth inhibition, hits mostly inhibitors; 420,000 tested, 15% active; also: potency is read from the fitted curve at half-maximal effect; nearly all actives have a fitted effect of over 55% in size
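Camptothecin absent (DMSO only). Human TDP1-complemented DT40 knockout cells, 400 cells/well, 37 °C for minimum 48 hr; ATP measured via CellTiter-Glo, 30 min dark incubation, luminescence.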
TDP1 cell CPT: DT40-hTDP1 cell growth loss with CPT; chicken DT40 Tdp1-/-;hTDP1 cells + 20 nM CPT, ATP luminescence, 48 h; Potency, µM (top dose mostly 46.2 µM), for the others: top-dose activity change, negative = growth inhibition, hits mostly inhibitors; 420,000 tested, 12% active; also: potency is read from the fitted curve at half-maximal effect; nearly all actives have a fitted effect of over 55% in size
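Cell growth measured by CellTiter-Glo luminescence after a minimum 48 h, 37 C compound exposure with 20 nM CPT in Tdp1-knockout DT40 cells stably expressing hTDP1, seeded 400/well; qHTS titration format.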
HT1080 IDH1KD tx: kills HT-1080 cells with IDH1 knockdown | HT-1080 IDH1 knockdown viability, ATP luminescence, 48 h | Potency, µM (titrated, usually from 46.1 µM), for inactives: top-dose activity, negative = toxicity, usual class: cytotoxic | 360,000 tested, 2% active | AID 686971;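 also: potency is read from the fitted curve at half-maximal effect; 0% = DMSO wells and -100% = cell-free medium wells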
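Assay cells: HT-1080 with IDH1 knockdown, 750 per well, RPMI/5% FBS. Exposure: 48 h at 37 °C following 2 h pre-incubation. Read: CellTiter-Glo luminescence; fitted concentration-response, curve class assigned.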
An asterisk follows results filed as active; [ ] = another dose, or the depositor's remark. Unless noted, calls follow the shape of the dose curve; as a rule, active = well fitted curve in the direction sought with a large enough effect; inconclusive = small, poorly fitted or top-dose-only effect, or another doubt; inactive = no such curve, though single readings can be large; an effect the other way counts as inactive or inconclusive. Unless noted, % is scaled to controls: 0 for no effect and ±100 for the full control effect.

CS(=O)(=O)Nc1cccc(NC(=O)c2cccc3c(-c4cccnc4)coc23)c1 was read as IL-1B inflam inh -8, HT1080-NT tox -11%, TDP1 cell noCPT 16µM*, TDP1 cell CPT 12µM* and HT1080 IDH1KD tx -15%.
For Cc1ccc(NC(=O)c2sc3nc(-c4cc5ccccc5oc4=O)[nH]c(=O)c3c2C)c(C)c1 the results were 12-LOX inh 7%, TDP1 cell noCPT -28% and TDP1 cell CPT -12%.
For O=C(NCc1cccnc1)C1CC(c2ccc(Cl)c(Cl)c2)=NO1 (centres undefined) the results were IL-1B inflam inh 34, 12-LOX inh 15%, HT1080-NT tox -24%, TDP1 cell noCPT 21µM*, TDP1 cell CPT inconclusive and HT1080 IDH1KD tx -30%.
`CCC1CCCCN1S(=O)(=O)c1ccc(NC(=O)c2cc(-c3ccc(Cl)cc3)on2)cc1` (centres undefined) gave 12-LOX inh -3%.
`Cn1nc(C2CCN(C(=O)c3ccc(F)cc3)CC2)[nH]c1=O` gave 12-LOX inh 17%[176 µM].
For COc1cc(-c2cc(NC=O)c3ncc(-c4ccc(C(C)=O)cc4)n3c2)cc(OC)c1OC the results were IL-1B inflam inh -59*, 12-LOX inh 6%, HT1080-NT tox inconclusive, TDP1 cell noCPT 7.3µM*, TDP1 cell CPT 10µM* and HT1080 IDH1KD tx inconclusive.
`O=C(O)Cn1ccc2cc(OCc3cccc(-c4ccc(F)c(Cl)c4)c3)cnc21` gave 12-LOX inh 50µM*.
For Cc1ccccc1NC(=O)c1cccc(NC(=O)c2c(C(=O)O)cccc2[N+](=O)[O-])c1 the results were IL-1B inflam inh -10, 12-LOX inh 153%, HT1080-NT tox inconclusive, TDP1 cell noCPT -10%, TDP1 cell CPT 14% and HT1080 IDH1KD tx 21%.
`CC(C)(C)n1cnc2cc(NC(=O)c3cccs3)ccc21` gave IL-1B inflam inh -70*, 12-LOX inh 0%, HT1080-NT tox -2%, TDP1 cell noCPT 23µM*, TDP1 cell CPT inconclusive and HT1080 IDH1KD tx 0%.
For COc1cccc(-c2cc(C(=O)N/N=C/c3ccco3)c3ccccc3n2)c1 the results were IL-1B inflam inh -24, 12-LOX inh -23%, HT1080-NT tox -13%, TDP1 cell noCPT 0.92µM*, TDP1 cell CPT inconclusive and HT1080 IDH1KD tx 0%.
Screening COc1cccc(-c2n[nH]nc2C2=CC(=O)C[C@H](c3ccc(F)cc3)C2)c1 returned IL-1B inflam inh inconclusive, 12-LOX inh 4%, HT1080-NT tox -6%, TDP1 cell noCPT inconclusive, TDP1 cell CPT inconclusive and HT1080 IDH1KD tx -14%.
CCOc1ccc(Nc2nc(N3CCCCC3)nc(N3CCCCC3)n2)cc1 was read as IL-1B inflam inh 6, 12-LOX inh -17%, HT1080-NT tox 4%, TDP1 cell noCPT inconclusive, TDP1 cell CPT -21% and HT1080 IDH1KD tx 9%.
For CCOC(=O)c1cc2c(=O)n3cccc(C)c3nc2n(Cc2ccco2)c1=NC(=O)c1ccc(C)cc1 the results were IL-1B inflam inh -4, HT1080-NT tox 6%, TDP1 cell noCPT -5%, TDP1 cell CPT -3% and HT1080 IDH1KD tx 7%.
Screening CCOC(=O)c1ccc(NC(=O)Nc2ccon2)cc1 returned IL-1B inflam inh 82, 12-LOX inh 0%, HT1080-NT tox 0.58µM*, TDP1 cell noCPT 0.018µM*, TDP1 cell CPT 0.0073µM* and HT1080 IDH1KD tx 0.92µM*.
`N#CCCN1CCN(S(=O)(=O)c2ccc(C3CCCCC3)cc2)CC1` gave IL-1B inflam inh 0, 12-LOX inh -2%, HT1080-NT tox -4%, TDP1 cell noCPT -13%, TDP1 cell CPT 13µM* and HT1080 IDH1KD tx -3%.
For COc1ccc(CCNC(=O)c2ccc(-c3ccc([N+](=O)[O-])cc3)o2)cc1OC the results were IL-1B inflam inh inconclusive, 12-LOX inh 3%, HT1080-NT tox -20%, TDP1 cell noCPT inconclusive, TDP1 cell CPT 18µM* and HT1080 IDH1KD tx -24%.
For CCOC(=O)c1ccc(Oc2coc3cc(OCc4ccccc4)ccc3c2=O)cc1 the results were 12-LOX inh -5%.
For COCC(=O)N1CCCC(c2noc(COC)n2)C1 (centres undefined) the results were 12-LOX inh 15%.
`Cc1ccc(NC(=O)CN2CCN(Cc3ccccc3)CC2)cc1` gave IL-1B inflam inh 4, 12-LOX inh 0%, HT1080-NT tox -8%, TDP1 cell noCPT -4%, TDP1 cell CPT -10% and HT1080 IDH1KD tx 4%.
`COC(=O)c1cc(CSc2nnc(-c3ccccc3)c(-c3ccccc3)n2)oc1C` gave IL-1B inflam inh -16, 12-LOX inh 445%, HT1080-NT tox -9%, TDP1 cell noCPT 21µM*, TDP1 cell CPT 23µM* and HT1080 IDH1KD tx -10%.
COc1ccc(C(C(=O)NC2CCCC2)N(C(=O)c2snc(-c3ccc(F)cc3)c2N)c2ccc(OC)cc2)cc1 (centres undefined) was read as IL-1B inflam inh -2, 12-LOX inh -25%, HT1080-NT tox -17%, TDP1 cell noCPT 3.7µM*, TDP1 cell CPT 8.2µM* and HT1080 IDH1KD tx 3%.
For COc1ccc(CNC(=O)CSc2n[nH]c(-c3ccc(OC)cc3)n2)cc1 the results were 12-LOX inh -10%, TDP1 cell noCPT 13µM* and TDP1 cell CPT 9.2µM*.
For COC(=O)c1ccc2c(c1)c(C#Cc1ccccc1)c(-c1ccccc1)n2C the results were IL-1B inflam inh 13, 12-LOX inh -12%, HT1080-NT tox 8%, TDP1 cell noCPT 16µM*, TDP1 cell CPT 21µM* and HT1080 IDH1KD tx 1%.
Cc1ccc(C)c(Cn2cc(S(=O)(=O)c3ccc(Cl)cc3)c(=O)c3cc(F)ccc32)c1 was read as 12-LOX inh 5%, TDP1 cell noCPT 26µM* and TDP1 cell CPT inconclusive.
For COc1cc(CNCCc2ccc(S(N)(=O)=O)cc2)ccc1OCC(=O)NC1CCCCC1 the results were IL-1B inflam inh -1, 12-LOX inh inconclusive, HT1080-NT tox 7%, TDP1 cell noCPT -28%, TDP1 cell CPT inconclusive and HT1080 IDH1KD tx 5%.
C[C@@]12CCC=C[C@H]1[C@H](c1ccc(C(F)(F)F)cc1)N(Cc1ccccc1)C2=O was read as IL-1B inflam inh 41, 12-LOX inh inconclusive, HT1080-NT tox -4%, TDP1 cell noCPT 16µM*, TDP1 cell CPT inconclusive and HT1080 IDH1KD tx -2%.
Screening Cc1ccc(NC(=O)CN2C(=O)NC(Cc3c[nH]c4ccccc34)C2=O)cc1S(=O)(=O)N1CCCCC1 (centres undefined) returned IL-1B inflam inh inconclusive, 12-LOX inh -12%, HT1080-NT tox -28%, TDP1 cell noCPT 21µM*, TDP1 cell CPT 21µM* and HT1080 IDH1KD tx -28%.
For Cc1cc(C(=O)N2CCN(c3ccccc3O)CC2)c(C)o1 the results were IL-1B inflam inh -5, 12-LOX inh 3%, HT1080-NT tox 7%, TDP1 cell noCPT -11%, TDP1 cell CPT 1% and HT1080 IDH1KD tx 1%.

Bioassay records from PubChem.
